In PubChem BioAssay AID1508601 (ICCB-Longwood Screening Facility, Harvard Medical School, 2020):
About 85 (1%) of roughly 5,700 compounds were called active. Cut-off read from the data, not from the text of the source: active = p53-positive nuclei above about 36% (passing the limit was not always enough); inactive = the rest. The full list was thinned out, with actives kept by preference.

Key:
[1] = nuclear p53 accumulation, HPV+ cells – imaging, p53-positive nuclei imaging, 24 h, 48 h (AID 1508601); conditions: 24/48 h
[2] = target: Cellular tumor antigen p53 (Homo sapiens) (UniProt P04637); assay: as above; conditions: 24/48 h, stronger effect = higher value
Cellular tumor antigen p53 (Homo sapiens), sequence (P04637 whole entry, looked up): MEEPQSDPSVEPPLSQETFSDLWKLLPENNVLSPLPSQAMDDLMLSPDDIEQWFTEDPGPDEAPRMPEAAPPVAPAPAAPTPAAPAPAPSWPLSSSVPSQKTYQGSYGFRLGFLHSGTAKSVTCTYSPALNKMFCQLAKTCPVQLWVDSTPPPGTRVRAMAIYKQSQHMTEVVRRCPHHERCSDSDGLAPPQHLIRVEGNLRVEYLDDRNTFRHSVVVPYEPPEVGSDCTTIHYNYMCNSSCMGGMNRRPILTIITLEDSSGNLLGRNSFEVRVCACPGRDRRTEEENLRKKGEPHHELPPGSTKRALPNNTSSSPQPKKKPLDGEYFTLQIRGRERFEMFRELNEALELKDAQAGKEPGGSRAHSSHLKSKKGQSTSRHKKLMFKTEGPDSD

[3] = measured here: cell number at 24 h, Library stock concentration: 3.33 mM
[4] = measured here: cell number at 48 h, Library stock concentration: 3.33 mM
[5] = Library stock concentration: 3.33 mM
[6] = measured here: p53 positive nuclei at 24 h, Library stock concentration: 3.33 mM
[7] = measured here: cell number at 24 h, Library stock concentration: 10 mM
[8] = measured here: cell number at 48 h, Library stock concentration: 10 mM
[9] = Library stock concentration: 10 mM
[10] = measured here: p53 positive nuclei at 24 h, Library stock concentration: 10 mM

SMILES: Cc1nn(C)cc1-c1ccnc(N2CCCC(c3nc4c(C)cccc4[nH]3)C2)n1 (centres undefined)
- nuclei count, normalised ([1]; measured here: cell number at 24 h, concentration not given here): 103%
- nuclei count, normalised ([1]; measured here: cell number at 48 h, concentration not given here): 106%
- p53-positive nuclei, normalised ([2]; concentration not given here): -0.267% (inactive)
- p53-positive nuclei, normalised ([2]; measured here: p53 positive nuclei at 24 h, concentration not given here): -0.151%

SMILES: CC1(C)S[C@@H]2C(NC(=O)C(C(=O)O)c3ccccc3)C(=O)N2C1C(=O)O (some centres undefined)
- nuclei count, normalised [1, 3]: 119%
- nuclei count, normalised [1, 4]: 111%
- p53-positive nuclei, normalised [2, 5]: -0.208% (inactive)
- p53-positive nuclei, normalised [2, 6]: -0.327%

SMILES: COc1cc(OC)c2c(=O)[nH]c(-c3cc(C)c(OCCO)c(C)c3)nc2c1
- nuclei count, normalised ([1]; measured here: cell number at 24 h, Library stock concentration: 46 uM): 114%
- nuclei count, normalised ([1]; measured here: cell number at 24 h, Library stock concentration: 278 uM): 107%
- nuclei count, normalised ([1]; measured here: cell number at 24 h, Library stock concentration: 1.67 mM): 118%
- nuclei count, normalised [1, 3]: 108%
- nuclei count, normalised [1, 7]: 109%
- nuclei count, normalised ([1]; measured here: cell number at 48 h, Library stock concentration: 46 uM): 111%
- nuclei count, normalised ([1]; measured here: cell number at 48 h, Library stock concentration: 278 uM): 108%
- nuclei count, normalised ([1]; measured here: cell number at 48 h, Library stock concentration: 1.67 mM): 107%
- nuclei count, normalised [1, 4]: 103%
- nuclei count, normalised [1, 8]: 108%
- p53-positive nuclei, normalised ([2]; Library stock concentration: 46 uM): 0.0206% (inactive)
- p53-positive nuclei, normalised ([2]; Library stock concentration: 278 uM): 0.323% (inactive)
- p53-positive nuclei, normalised ([2]; Library stock concentration: 1.67 mM): 0.07% (inactive)
- p53-positive nuclei, normalised [2, 5]: 0.152% (inactive)
- p53-positive nuclei, normalised [2, 9]: -0.223% (inactive)
- p53-positive nuclei, normalised ([2]; measured here: p53 positive nuclei at 24 h, Library stock concentration: 46 uM): -0.102%
- p53-positive nuclei, normalised ([2]; measured here: p53 positive nuclei at 24 h, Library stock concentration: 278 uM): 0.166%
- p53-positive nuclei, normalised ([2]; measured here: p53 positive nuclei at 24 h, Library stock concentration: 1.67 mM): -0.00477%
- p53-positive nuclei, normalised [2, 6]: 0.0179%
- p53-positive nuclei, normalised [2, 10]: -0.153%

SMILES: CC(C)c1nn(-c2c(Cl)cccc2Cl)c2nc(Cc3ccc(OCCO)cc3)[nH]c(=O)c12
- nuclei count, normalised ([1]; measured here: cell number at 24 h, Library stock concentration: 80 uM): 64.8%
- nuclei count, normalised ([1]; measured here: cell number at 24 h, Library stock concentration: 400 uM): 36%
- nuclei count, normalised ([1]; measured here: cell number at 24 h, Library stock concentration: 2 mM): 26.2%
- nuclei count, normalised [1, 7]: 26.4%
- nuclei count, normalised ([1]; measured here: cell number at 48 h, Library stock concentration: 80 uM): 50.6%
- nuclei count, normalised ([1]; measured here: cell number at 48 h, Library stock concentration: 400 uM): 25.1%
- nuclei count, normalised ([1]; measured here: cell number at 48 h, Library stock concentration: 2 mM): 17.9%
- nuclei count, normalised [1, 8]: 18.4%
- p53-positive nuclei, normalised ([2]; Library stock concentration: 80 uM): 27.9% (inactive)
- p53-positive nuclei, normalised ([2]; Library stock concentration: 400 uM): 67% (active)
- p53-positive nuclei, normalised ([2]; Library stock concentration: 2 mM): 32.9% (inactive)
- p53-positive nuclei, normalised [2, 9]: 34.7% (inactive)
- p53-positive nuclei, normalised ([2]; measured here: p53 positive nuclei at 24 h, Library stock concentration: 80 uM): 18.6%
- p53-positive nuclei, normalised ([2]; measured here: p53 positive nuclei at 24 h, Library stock concentration: 400 uM): 19.1%
- p53-positive nuclei, normalised ([2]; measured here: p53 positive nuclei at 24 h, Library stock concentration: 2 mM): 6.59%
- p53-positive nuclei, normalised [2, 10]: 4.85%
